Test results published in PubChem BioAssay (NCI).
This is part of a sample that, as a whole, favours compounds with a hit. Of some 83,000 tested, about 20% had one in any assay.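 In brief: 96-well plates, 48 h treatment, single concentration, percent growth endpoint.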 Unmarked numbers belong to inactive results. Active and inactive are the calls of the source. Rule for the calls: active = growth percent below 10; inactive = the rest.

test system: HL-60(TB) leukemia; assay: NCI-60 one-dose screen, 48 h (100 = growth as untreated, 0 = no growth, -100 = all killed); conditions: 10 µM unless noted

Row | SMILES | growth
1 | COc1ccc(-c2cc(-c3cc(OC)ccc3OC)nc(N)c2C#N)cc1 | 90.4%
2 | O=C1Nc2ccc(Cl)cc2/C1=N/c1nc(-c2ccc(Cl)cc2)cs1 | -32.4% (active)
3 | FC(F)(F)c1ccc2c(c1)Sc1ccccc1N2 | 72.6%
4 | COc1cc(C2C3=C(COC3=O)N(CCO)c3cc4c(cc32)OCCO4)cc(OC)c1O (stereo unspecified) | -9% (active)
5 | COc1cc(/C(C#N)=C/c2ccc3c(c2OC)OCO3)cc2c1OCO2 | 26.9%
6 | O=C(Cn1cc(COc2ncnc3c2cnn3-c2ccccc2)nn1)Nc1ccccn1 | 105%
7 | Clc1ccc(OCc2nc(-c3ccccc3)n[nH]2)c(Cl)c1 | 94.9%
8 | COc1cc(C(=O)c2c(-c3ccccc3)oc3c(OC)cccc23)cc(OC)c1O | 3.31% (active)
9 | S=c1[nH]cccc1-c1nnc2n1Nc1nc3ccccc3cc1CS2 | 105%
10 | CC(C)N1C(=O)S/C(=C2/SC(=O)N(C(C)C)C2=O)C1=O | 98.4%
11 | O=c1ccn(C2CCCO2)c(=O)[nH]1 (stereo unspecified) | 111%
12 | CC(C)C(=O)Nc1nc2c(s1)CCCc1ccn(S(=O)(=O)c3ccccc3)c1-2 | 83.8%
13 | Cn1cc(-c2nonc2-c2cn(C)c3ccc(Br)cc23)c2ccccc21 | -18.9% (active)
14 | Clc1ccccc1CNc1c2ccccc2nc2ccccc12 | 13.6%
15 | Nc1nc(Nc2ccc([N+](=O)[O-])cc2O)nc(C(Cl)(Cl)Cl)n1 | 6.38% (active)
16 | Cc1cc(=O)oc2cc(OCc3nn4c(Nc5nc6ccccc6s5)c(-c5ccccc5)nc4s3)ccc12 | 93.1%
